Compound activity (PubChem BioAssay)
TEAD-YAP inh: TEAD-YAP interaction inhibition, primary screen, TEAD-YAP interaction inhibitor project, luminescence, HEK-TIYL cells. inhibition, % at 9.12 µM. 1.4% of 640,000 active. AID 1259422, 2018. TEAD-Gal4/YAP UAS-luciferase luminescence; in the data active = inhibition above about 32%
FBW7 act: FBW7 E3 ligase activators, primary screen, biochemical, AlphaScreen, human. AlphaScreen FBW7–phospho-cyclin E peptide binding, activator screen. normalized activity (activation), % at 26.1 µM. 0.13% of 650,000 active; in the data active = normalized activity above about 1.9%;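 note: purified mutant Fbw7 with reduced substrate affinity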
MITF inh: MITF inhibitors, primary screen, biochemical, AlphaScreen, human; Microphthalmia-associated transcription factor (Homo sapiens), O75030; AlphaScreen MITF homodimerization, bead proximity signal; inhibition, % at 2.6 µM; 0.91% of 650,000 active; in the data active = inhibition above about 50%
GPR151 ag: activators of human GPR151, primary screen, cell-based, PathHunter beta-arrestin, luminescence; G-protein coupled receptor 151 (Homo sapiens), Q8TDV0; activation, % at 11.2 µM; PathHunter beta-arrestin GPR151 cells; 1% of 650,000 active; in the data active = activation above about 4.9%
Target sequence (Q8TDV0 whole entry, looked up): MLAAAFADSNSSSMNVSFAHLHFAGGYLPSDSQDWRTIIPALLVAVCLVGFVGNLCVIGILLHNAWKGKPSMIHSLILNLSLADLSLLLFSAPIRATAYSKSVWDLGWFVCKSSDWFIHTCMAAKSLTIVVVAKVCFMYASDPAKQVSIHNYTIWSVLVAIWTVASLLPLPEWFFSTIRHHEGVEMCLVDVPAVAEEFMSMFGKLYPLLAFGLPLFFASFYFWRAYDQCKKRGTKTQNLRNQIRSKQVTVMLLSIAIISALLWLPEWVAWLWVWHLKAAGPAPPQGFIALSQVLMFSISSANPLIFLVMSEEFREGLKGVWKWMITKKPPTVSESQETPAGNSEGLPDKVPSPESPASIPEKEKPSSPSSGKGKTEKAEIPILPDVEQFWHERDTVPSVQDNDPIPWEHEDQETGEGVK
Hits are given with their value; i = inactive. In the library only some 3.4% were active in any assay of this set; here they are far more common.

SMILES | TEAD-YAP inh | FBW7 act | MITF inh | GPR151 ag
COc1ccc(-c2cc3cccc(OC)c3oc2=O)cc1 | 71 | i | i | i
COc1ccc(Cl)cc1C(=O)N1CCN(c2ccccc2OC)CC1 | 54 | i | i | i
COc1ccccc1N=C/C(C(=O)C(F)(F)F)=C(\O)c1cccs1 | 50 | i | i | i
Cc1ccccc1Nc1cc(N2CCOCC2)c2noc3c2c1C(=O)c1ccccc1-3 | i | i | 54.8 | i
CC(C(=O)N1CCCC(c2ccnc3ncnn23)C1)c1n[nH]c(=O)c2ccccc12 (configuration not stated) | i | i | i | i
COC(=O)c1ccc(-c2nc3cc(N)ccc3o2)cc1 | 72 | i | i | i
CCOC(=O)c1[nH]c(C)c(C(=O)NCc2ccc(C)cc2)c1C | i | i | i | i
COc1ccc(OC)c(/C=C2\N=C(c3ccc(Cl)c([N+](=O)[O-])c3)OC2=O)c1 | i | i | i | i
COc1ccc(C[C@@H]2NC(=O)[C@H]3CN(C(=O)Oc4ccccc4)CCN3C2=O)cc1 | i | i | i | i
COc1cccc(C(C[N+](=O)[O-])c2c[nH]c3ccccc23)c1 (configuration not stated) | 54 | i | i | i
Cc1c(C(=O)C(=O)N(C)c2ccccc2)c2ccccc2n1C | i | i | i | i
O=C1c2cccc([N+](=O)[O-])c2C(=O)N1C1CCCCCCC1 | i | i | i | i
Cc1ccc(C(=O)/C=C/c2ccc(-c3cccc(C(F)(F)F)c3)o2)cc1 | i | i | i | i
CCC(=O)NNC(=O)C(C)Oc1ccc(Cl)cc1Cl (configuration not stated) | i | i | i | i
CC1(C)CC(OC(=O)CCN2CCCCC2)CC(C)(C)N1 | i | i | i | i
Cc1ccc(/C=C2\SC(=S)N(CCCC(=O)O)C2=O)cc1 | 91.6 | i | i | i
CCOc1ccccc1OCCOCCNCCOC | i | i | i | i
O=c1c(CN2CCN(c3cccc(C(F)(F)F)c3)CC2)coc2ccccc12 | 62.2 | i | i | i
CCC(=O)NC(c1nnc2n1CCN(Cc1ccc(OC)c(C)c1)CC2)C(C)C (configuration not stated) | i | i | i | i
Cc1cccc(NS(=O)(=O)c2cc(C(=O)N3CCC(C(N)=O)CC3)ccc2C)c1 | i | i | i | i
CC(C)OCCCNCc1c(C(=O)O)n(Cc2ccc(F)cc2)c2ccccc12 | i | i | i | i
CCC(=O)Nc1ccc(N2CCN(C(=O)c3ccccc3)CC2)cc1 | i | i | i | i
CC(C)[C@@H]1NC(=O)[C@H]2CN(C(=O)c3ccc(Cl)cc3)CCN2C1=O | i | i | i | i
Cc1ccc(-c2noc(C3CCN(S(=O)(=O)c4ccccc4)CC3)n2)cc1 | i | i | i | i
Cn1c(=O)c2ncn(CC(=O)N/N=C/c3cc(Cl)ccc3O)c2n(C)c1=O | i | i | i | i
SMILES | TEAD-YAP inh | FBW7 act | MITF inh | GPR151 ag
CCCCN1/C(=C/c2ccc3cc(OC)ccc3[n+]2CC)Sc2ccc(OC)cc21 | 89.0 | i | i | i
c1ccc(CNc2cc(-c3ccc(N4CCOCC4)nc3)ncn2)cc1 | i | i | i | i
CCOC(=O)c1[nH]c2ccccc2c1NC=O | i | 1.9 | i | i
CC(NCCc1ccc(O)cc1)C(O)c1ccc(O)cc1 (configuration not stated) | i | i | i | i
COc1ccc(-c2nc(NCCN(C(C)C)C(C)C)c3ncn(C(C)C)c3n2)cc1 | 39 | i | i | i
O=C(c1cnsn1)N1CCc2c([nH]c3ccccc23)C1c1ccccc1F (configuration not stated) | i | i | i | i
O=C(/C=C/Nc1ccc(F)cc1F)c1ccco1 | 64 | i | i | i
O=C(NC1CC1)c1ccc(-c2nc(NCCc3ccc(O)cc3)c3ncn(-c4ccsc4)c3n2)cc1 | 58.5 | i | i | i
CNC(=O)c1ccccc1Nc1nc(Nc2ccc(-n3cnc(N4CCOCC4)n3)cc2)ncc1Cl | i | i | i | i
CC(C)n1cnc2c(NCc3cccnc3)nc(-c3ccc(C(N)=O)cc3)nc21 | 38.8 | i | i | i
CCN1CCCC1Cn1c(=S)[nH]c2cc(Cl)ccc2c1=O (configuration not stated) | i | i | i | i
COc1cccc2cc(-c3cn4ccccc4n3)c(=O)oc12 | 42 | i | i | i
C=CCNC(=O)CN1CCC(n2cnc3cccnc32)CC1 | i | i | i | i
CC(=O)Nc1ccc(Nc2nc(Nc3ccncc3)nc3c2ncn3-c2ccsc2)cc1 | i | i | i | i
COc1ccc2cc3c(N)nn(C(=O)c4cccc(F)c4)c3nc2c1 | i | i | i | i
CC1=C(C(=O)OCc2ccccc2)C(c2cn(-c3ccccc3)nc2-c2ccc(F)cc2)C(C(=O)OCc2ccccc2)=C(C)N1 | i | 1.9 | i | i
CCNc1nc(NCC)n2c(SCC(=O)Nc3cccc(Cl)c3C)nnc2n1 | i | i | 76 | i
N#Cc1nc(N2CCCC2)nc(N2CCCC2)n1 | 37 | i | i | i
CN(C)c1ccc(CN2CCN(CCO)CC2)cc1 | i | i | 77 | i
Cc1cc(C(=O)N(C)C)ccc1[N+](=O)[O-] | i | i | i | i
COc1cccc(C2C(C(=O)Nc3cccc(F)c3)=C(C)NC3=C2C(=O)CCC3)c1OC (configuration not stated) | i | i | i | i
COc1ccc(N2C(=O)NC(=O)/C(=C\c3cc(OC)c(O)c(OC)c3)C2=O)cc1 | i | 2.1 | i | i
CCN(CC)c1ccc(NC(=O)CNCCN2CCOCC2)c(C)c1 | i | i | 60.6 | i
Oc1cccc2ccc(/C=C/c3cc4c(cc3Cl)OCO4)nc12 | 68 | i | i | i
N#Cc1c(NC(=O)c2ccccc2I)sc2c1CCCC2 | 49 | i | i | i
SMILES | TEAD-YAP inh | FBW7 act | MITF inh | GPR151 ag
CCC(=O)Oc1ccc2c(c1)O/C(=C\c1cccc(OC)c1)C2=O | 87 | i | i | i
O=C(NC(c1ccccc1)c1ccccn1)c1ccc([N+](=O)[O-])cc1 (configuration not stated) | i | i | i | i
c1cc(-n2cnc(N3CCOCC3)n2)ccc1Nc1cc2cc(-c3cn[nH]c3)ccc2cn1 | 92 | i | i | i
O=CN1CCN(C(=O)COc2ccc(Br)cc2)CC1 | i | i | i | i
Cc1c2oc3c(C)ccc(C(=O)N[C@@H]4C(=O)N[C@H](C(C)C)C(=O)N5CCC[C@H]5C(=O)N(C)CC(=O)N(C)[C@@H](C(C)C)C(=O)O[C@@H]4C)c3nc-2c(C(=O)N[C@@H]2C(=O)N[C@H](C(C)C)C(=O)N3CCC[C@H]3C(=O)N(C)CC(=O)N(C)[C@@H](C(C)C)C(=O)O[C@@H]2C)c(N)c1=O | 95.7 | i | i | i
CN1CCN(c2ccc(-c3nc(NCc4cccc(C(F)(F)F)c4)c4ncn(C5CCCCC5)c4n3)cc2)CC1 | i | i | i | i
Nc1ccc(-c2cnc3c(Nc4ccccc4)nccn23)cc1 | 53 | i | i | i
COc1cc(S(=O)(=O)N(Cc2cccs2)C2CCCC2)ccc1-n1cnnn1 | i | i | i | i
